From PubChem BioAssay AID720597 (Broad Institute, 2013) come the findings set out here.

Measured potencies and affinities stand elsewhere. Activity calls are given as the source filed them.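 Rule for the calls: active = fitted half-maximal dose no more than twice the top valid tested dose, for compounds that lower signal; inconclusive = fit invalid, or curve flat with activity between -70 and -30; inactive = potency past limit, curve flat within ±30, or signal increasing.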

Chain of NAD-dependent protein deacylase sirtuin-5, mitochondrial (Homo sapiens) (Q9NXA8 whole entry, looked up): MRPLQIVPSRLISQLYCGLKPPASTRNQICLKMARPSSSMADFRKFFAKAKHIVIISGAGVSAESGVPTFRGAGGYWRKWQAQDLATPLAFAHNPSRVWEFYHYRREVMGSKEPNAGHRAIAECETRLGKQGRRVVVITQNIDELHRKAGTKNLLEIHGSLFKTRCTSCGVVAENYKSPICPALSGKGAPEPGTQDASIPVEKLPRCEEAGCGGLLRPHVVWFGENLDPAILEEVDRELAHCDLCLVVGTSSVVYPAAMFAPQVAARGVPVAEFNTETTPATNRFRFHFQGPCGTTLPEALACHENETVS

This assay has as its target NAD-dependent protein deacylase sirtuin-5, mitochondrial (Homo sapiens) (UniProt Q9NXA8). Kind of assay: SIRT5 deacylase inhibitors, dose response, biochemical, fluorescence imaging, cherry-pick, set 6 (AID 720597).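 Note: lower AMC signal can also come from blocking the trypsin step.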 To be noted: Purified SirT5, succinyl-peptide-AMC/trypsin fluorescence; series mostly up to 15 µM.
As for `COc1cccc(NC(=O)N2CC(=O)N3[C@H](CO)[C@H](c4ccc(C#CCC5CCCC5)cc4)[C@H]3C2)c1`, the call was inactive.
For `COc1cccc(CN2[C@H](CO)[C@@H](c3ccccc3)C23CN(C(=O)C2CCC2)C3)c1`, the compound was called inactive.
The value for `COc1ccc(C#Cc2ccc([C@H]3[C@H](CO)N4C(=O)CN(C(=O)c5cccnc5)C[C@@H]34)cc2)cc1` was “inactive”; that for `CN(C)C(=O)c1cccc(-c2ccc([C@H]3[C@H](CO)N4CCCCN(S(C)(=O)=O)C[C@@H]34)cc2)c1` was “inactive”; that for `C[C@H]1CN([C@@H](C)CO)C(=O)c2cccc(NC(=O)CCCCCC(=O)Nc3ccccc3N)c2O[C@@H]1CN(C)Cc1ccc(-c2ccccc2)cc1` was “inactive”.
Next, `O=C(CC1CC1)N1[C@@H](CO)[C@@H]2c3ccccc3N(S(=O)(=O)c3ccc(F)cc3)C[C@@H]21`: “inactive”; `C[C@H](CO)N1C[C@H](C)[C@H](CN(C)Cc2cccc(C(F)(F)F)c2)OCc2ccccc2-c2ccccc2C1=O`: “inactive”.
Next, `CCCC#Cc1ccc2c(c1)O[C@H](CN(C)Cc1ccccc1)[C@@H](C)CN([C@H](C)CO)S2(=O)=O`: “inactive”; `C[C@H](CO)N1C[C@H](C)[C@@H](CN(C)Cc2ccccc2C(F)(F)F)OCc2ccccc2-c2ccccc2C1=O`: “inactive”.
Consider `Cc1noc(C)c1NC(=O)Nc1cccc2c1O[C@@H](CN(C)Cc1ccc(Oc3ccccc3)cc1)[C@@H](C)CN([C@@H](C)CO)C2=O`, for which the outcome was inactive.
The value for `CCCN(C[C@H]1[C@H](c2ccccc2)[C@@H](CO)N1C(C)=O)C(=O)NC(C)C` was “inactive”.
